According to PMC5540273 (PLoS ONE, 2017):
“And” between values parts separate entries of the source, which are not always exact repeats. Identical values can stand only once. Like-named read-outs stand apart in the source and are kept apart here.

Key:
PIP5K2C = tested on: T1, PIP5K2C; conditions: concentration: 1 μM, replicates: in singlicate, n = 1
T1 construct: gene PIP4K2C

PKAC-alpha = tested on: T2, PKAC-alpha; conditions: concentration: 1 μM, replicates: in singlicate, n = 1
T2 construct: gene PRKACA

PKAC-beta = tested on: T3, PKAC-beta; conditions: concentration: 1 μM, replicates: in singlicate, n = 1
T3 construct: gene PRKACB

PKMYT1 = conditions: concentration: 1 μM, replicates: in singlicate; n = 1
PKN1 = conditions: concentration: 1 μM, replicates: in singlicate, n = 1
PKN2 = conditions: concentration: 1 μM, replicates: in singlicate, n = 1
PLK1 = conditions: concentration: 1 μM, replicates: in singlicate, n = 1
PLK2 = conditions: concentration: 1 μM, replicates: in singlicate, n = 1
PLK3 = conditions: concentration: 1 μM, replicates: in singlicate, n = 1
PLK4 = conditions: concentration: 1 μM, replicates: in singlicate, n = 1
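Also: KINOMEscan kinase panel screen.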

SMILES | %Inh (PIP5K2C) | %Inh (PKAC-alpha) | %Inh (PKAC-beta) | %Inh (PKMYT1) | %Inh (PKN1) | %Inh (PKN2) | %Inh (PLK1) | %Inh (PLK2) | %Inh (PLK3) | %Inh (PLK4) | %Inh (PIP5K2C; 1 µM) | %Inh (PKAC-alpha; 1 µM) | %Inh (PKAC-beta; 1 µM) | %Inh (PKN1; 1 µM) | %Inh (PKN2; 1 µM) | %Inh (PLK1; 1 µM) | %Inh (PLK2; 1 µM) | %Inh (PLK3; 1 µM) | %Inh (PLK4; 1 µM)
Fc1cccc(COc2ccc(Nc3ncnc4sc(-c5ccc[nH]5)cc34)cc2Cl)c1 [GW707818] | 25% | 0% | 0% | 0% | 32% | 1% | 0% | 7% | 19% | 0% | – | – | – | – | – | – | – | – | –
O=C(NCCCN1CCCC1=O)c1cnc(NCc2cc(Cl)ccc2Cl)nc1NC1CCNCC1 | 2% | 0% | 0% | 0% | 20% | 11% | 0% | 0% | 0% | 5% | – | – | – | – | – | – | – | – | –
COC(=O)c1cccc(NC(=O)NCCNc2ccnc(Nc3ccc(F)cc3)n2)c1 [GSK1379883] | 22% | 3% | 0% | 10% | 3% | 0% | 4% | 0% | 0% | 0% | – | – | – | – | – | – | – | – | –
Fc1ccc(-c2ncn(CCCNCc3ccccc3)c2-c2ccncc2)cc1 | 3% | 26% | 6% | 27% | 23% | 1% | 0% | 5% | 13% | 32% | – | – | – | – | – | – | – | – | –
Cl.Cn1ccc(-c2cccc(Nc3ccnc4cc(-c5nccs5)ccc34)c2)n1 [GW525701] | 50% | 0% | 0% | 0% | 0% | 0% | 0% | 0% | 0% | 5% | – | – | – | – | – | – | – | – | –
COc1ccc(-c2nc3n(c2-c2ccncc2)CCC3)cc1 [SKF-104493] | – | – | – | 0% | – | – | – | – | – | – | 0% and 9% | 5% and 0% | 7% and 0% | 7% and 0% | 23% and 0% | 22% and 0% | 11% and 0% | 1% and 0% | 0% and 15%
Cn1ccc2ncnc(Nc3ccc(Oc4cccc(Cl)c4)c(Cl)c3)c21 | 22% | 4% | 0% | 0% | 0% | 0% | 0% | 30% | 24% | 26% | – | – | – | – | – | – | – | – | –
Fc1cccc(COc2ccc(Nc3ncnc4cc[nH]c34)cc2Cl)c1 | 5% | 25% | 1% | 10% | 0% | 0% | 23% | 23% | 23% | 27% | – | – | – | – | – | – | – | – | –
Nc1nc(-c2ccc3c(N)n[nH]c3c2)cc(N2CCCCC2)n1 [GSK2228768] | 0% | 56% | 0% | 13% | 18% | 0% | 0% | 0% | 0% | 0% | – | – | – | – | – | – | – | – | –
O=C(CCO)NCCn1ccc2ncnc(Nc3ccc(Oc4cccc(C(F)(F)F)c4)c(Cl)c3)c21 | 26% | 0% | 12% | 10% | 0% | 1% | 0% | 0% | 0% | 0% | – | – | – | – | – | – | – | – | –
Clc1ccc(-c2cc(-c3c[nH]nc3-c3ccccn3)ccn2)cc1 [GW681251] | 39% | 0% | 0% | 7% | 0% | 0% | 0% | 0% | 0% | 4% | – | – | – | – | – | – | – | – | –
Clc1cccc(-c2nc(Nc3ccncc3)c3ccccc3n2)c1 [GW873004] | 49% | 2% | 60% | 0% | 0% | 20% | 17% | 0% | 0% | 0% | – | – | – | – | – | – | – | – | –
NC(=O)c1sc(-n2cnc3ccccc32)cc1OCc1ccccc1F [GSK1024306] | 8% | 21% | 2% | 0% | 60% | 0% | 99.8% | 99% | 98.8% | 0% | – | – | – | – | – | – | – | – | –
CC(C)(C)c1ccc(-n2cnc3c(N)ncnc32)cc1 [SKF-97263] | 27% | 4% | 2% | 3% | 39% | 11% | 7% | 0% | 0% | 0% | – | – | – | – | – | – | – | – | –
Cc1cc(N2CCC(NS(=O)(=O)c3ccc(F)cc3)CC2)nc(Nc2cccc(C#N)c2)n1.O=C(O)C(F)(F)F [GSK1653537] | 4% | 3% | 0% | 0% | 23% | 0% | 5% | 0% | 0% | 0% | – | – | – | – | – | – | – | – | –
c1ccc(-c2ccc3c(-c4ccnc(Nc5ccc6c(c5)OCCO6)n4)cnn3n2)cc1 [GW818941] | 36% | 0% | 28% | 3% | 65% | 0% | 9% | 0% | 0% | 0% | – | – | – | – | – | – | – | – | –
CN1CCC(n2cnc(-c3ccc(F)cc3)c2-c2ccnc(NC3CCNCC3)n2)CC1 [SB-229482] | 95.2% | 0% | 13% | 0% | 0% | 25% | 11% | 0% | 0% | 20% | – | – | – | – | – | – | – | – | –
CCn1c(-c2ccncc2)nc2cnccc21 [SB-735216] | 0% | 0% | 3% | 6% | 2% | 20% | 28% | 37% | 16% | 0% | – | – | – | – | – | – | – | – | –
Nc1nccc2scc(-c3ccc4c(c3)CCN4C(=O)Cc3cc(F)ccc3F)c12 [GSK2587663] | 13% | 0% | 12% | 1% | 0% | 0% | 0% | 0% | 0% | 0% | – | – | – | – | – | – | – | – | –
COc1ccc(NC(=O)Nc2ccc(C)c(-c3ccc(C(=O)Nc4ccncc4)cc3)c2)cc1 [GSK1398475] | 0% | 8% | 0% | 0% | 0% | 0% | 0% | 0% | 0% | 0% | – | – | – | – | – | – | – | – | –
